# Compound activity: PubChem, several laboratories
# V-ATPase pHluor: regulators of yeast V-ATPase proton pumping, primary screen, pHLuorin cytosolic pH fluorescence; 350,000 tested, 0.37% active; S. cerevisiae; response, % at 10 µM; in the data active means response mostly above about 7.3%, no sharp cut-off; inactive means mostly below about 5.4%; further: actives read high
# PKA-R2B activ: activators of PKA-R2B holoenzyme, primary screen, biochemical, fluorescence polarization, Cy5-IP20, human | cAMP-dependent protein kinase catalytic subunit beta (Homo sapiens) + cAMP-dependent … | 340,000 tested, 0.079% active | AID 504700, 2011 | PKA-R2B holoenzyme dissociation; R2B truncated from residue 108, S112A mutant; 0% DMSO only, 100% 113 µM cGMP | activation, % at 11.4 µM;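 active means activation above a cutoff set at the mean over all compounds plus 3 SD, cut at about 18% in these data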;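 further: higher means more holoenzyme dissociation and a rise in polarization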
# Target sequence (P31323 whole entry, looked up, other chains not shown, the tested form may be a part): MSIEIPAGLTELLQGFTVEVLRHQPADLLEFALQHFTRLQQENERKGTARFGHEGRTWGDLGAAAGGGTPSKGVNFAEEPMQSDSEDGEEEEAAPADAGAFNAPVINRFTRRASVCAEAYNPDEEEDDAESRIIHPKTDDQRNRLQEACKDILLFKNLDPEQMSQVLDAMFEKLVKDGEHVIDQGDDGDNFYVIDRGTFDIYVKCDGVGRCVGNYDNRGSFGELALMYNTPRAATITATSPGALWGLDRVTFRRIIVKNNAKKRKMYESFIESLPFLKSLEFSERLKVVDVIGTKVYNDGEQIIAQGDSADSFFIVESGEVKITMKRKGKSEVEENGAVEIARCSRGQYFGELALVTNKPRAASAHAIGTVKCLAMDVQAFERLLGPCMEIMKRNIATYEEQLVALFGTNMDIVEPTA
# PolyA inh: polyadenylation inhibitors in yeast reporter cells, primary screen, luminescence, S. cerevisiae; 300,000 tested, 0.02% active; S. cerevisiae SKY197-pL101 polyadenylation reporter, beta-gal luminescence; efflux-impaired pdr1/pdr3 knockout yeast; score 100 = 6 SD above DMSO; AID 1875, 2009; activity score, % at 12 µM;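 active means lowest replicate activity score at least 50, where 100 means six control SD above control mean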;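 further: yeast exposed to compound for 9 h at 30 °C; higher score means more reporter readthrough which indicates perturbed polyadenylation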
# JMJD2C inh: inhibitors of GASC-1 histone demethylase, primary screen, biochemical, fluorescence, DELFIA europium; GST-JMJD2C(1-420) H3K9me3 demethylation; 330,000 tested, 0.069% active; AID 2099, 2009; inhibition, % at 2.35 µM;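 active means more than half of a compound's replicate wells show inhibition beyond 50%, single wells judged on their own value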;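 further: signal counts dimethyl H3K9 product captured on neutravidin plate; 0% = median of DMSO wells and 100% = 0.3 times that DMSO median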
# PKA-R1A act: activators of PKA-R1A holoenzyme, primary screen, biochemical, fluorescence polarization, Cy5-IP20, bovine R1A, mouse PKAc; PKA-R1A dissociation; scaled: DMSO 0%, 113 µM cGMP 100%; activation, % at 11.4 µM; 340,000 tested, 0.083% active;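 active means percent activation above the mean of all tested compounds plus 3 SD, cut at about 19% in these data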;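 further: higher means more PKAc released from R1A so a rise in polarization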
# CR mimetic SO: reduction of superoxide in aged yeast, primary screen, HTS. S. cerevisiae aged cells, superoxide DHE fluorescence; hits give low values. AID 2690, 2010. superoxide response (% of plate mean), % at 10 µM. 330,000 tested, 0.18% active;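 active means superoxide response under a set limit, about three screen SD below normal, cut at about 65% in these data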;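 further: yeast aged for seven days with compound at 30 °C before DHE staining; 100% = average MFI of all compound-treated wells on the plate with controls excluded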
# Superoxide pick: superoxide lowering in aged yeast cells, confirmation, cherry picked compounds; shares compounds with CR mimetic SO; S. cerevisiae aging, superoxide DHE fluorescence; hits give low values; superoxide response (% of plate), % at 10 µM; 850 tested, 1% active; AID 434994, 2010;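 active means superoxide signal below 65% of the plate average of sample wells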;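 further: cells aged with compound for 7 days at 30 degrees C before staining; 100% equals mean DHE fluorescence of all compound wells on the plate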
# DHE counter: DHE quenching or ROS scavenging interference in aged yeast, artefact control for yeast caloric restriction mimetic project, S. cerevisiae BY4741, flow cytometry; shares compounds with CR mimetic SO; DHE fluorescence; hits give low values; fluorescence response, % at 10 µM; 850 tested, under 10 active; AID 435000, 2010;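 active means fluorescence response below 15%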;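 further: percent of the mean fluorescence averaged over all compound wells on the plate; lower means stronger quenching of DHE signal or ROS scavenging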
# VATPase regulator: yeast V-ATPase proton pumping modulators, confirmation, S. cerevisiae, pH-sensitive GFP, second cherry-pick; 980 tested, 2% active; S. cerevisiae pHLuorin cytosolic pH, V-ATPase proton transport; AID 602197, 2012; response, % at 10 µM; shares compounds with V-ATPase pHluor; in the data active means response above about 24%;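 further: plate controls were vehicle wells for no effect and positive control wells for full effect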
# Starred values were filed as active, the others as inactive; / = no result given; ! = repeats disagree. An excerpt weighted towards active compounds, which were near 0.78% of everything screened.
SMILES,V-ATPase pHluor,PKA-R2B activ,PolyA inh,JMJD2C inh,PKA-R1A act,CR mimetic SO,Superoxide pick,DHE counter,others
COC(=O)C1=C(c2ccc3ccccc3c2)C[C@@H]2CC[C@H]1N2C(=O)NCc1ccc(C(F)(F)F)cc1,1.3,-4.4,/,/,-9.6,96.5,/,/,
Cc1[nH]c2ccccc2c1CN1CCCCC1,1.2,6.4,/,/,-0.5,/,/,/,
Cc1cc(C(=O)C[N+]23CCN(CC2)CC3)c(C)n1-c1ccc(Br)cc1,9.2*,5.3,-2.3,3.2,-3.9,83.3,/,/,VATPase regulator=0.3
CC(=O)Nc1cc(C(=O)N2CCC3(CC2)OCCO3)ccc1S(=O)(=O)c1ccc(Cl)cc1,8.8*,-3.5,9.5,-4.5,-7.1,98.0,/,/,VATPase regulator=7.5
Nc1cc(C(=O)Nc2ccccc2F)ccc1N1CC2CC(C1)c1cccc(=O)n1C2 (configuration not stated),/,-1.5,/,/,0.2,/,/,/,
CC12CCC(=O)CC1CCC1C2C(=O)CC2(C)C1CCC2(C)O (configuration not stated),1.8,-4.0,/,/,-2.9,/,/,/,
CCN(CC)c1ccc(N=Cc2c(O)n(Cc3ccccc3)c(=O)[nH]c2=O)cc1,46.3*!,-7.9,-0.4,0.0,-9.0,103.5,/,/,VATPase regulator=-41.4
C[C@]12CCC3C(CC[C@@H]4C[C@H](O)CC[C@]34C)C1CCC2=O (some centres not stated),6.2,8.6,/,-4.5,7.5,64.2*,81.6,91.8,
Cc1cc(C)c(S(=O)(=O)N2Cc3ccccc3-n3nncc3C2)c(C)c1,2.3,-3.9,/,/,-4.9,/,/,/,
C[C@]12CC[C@@H](O)C[C@@H]1CC[C@@H]1[C@@H]2CC[C@]2(C)[C@@H](O)CC[C@@H]12,8.5,-4.2,-13.9,17.5,-10.8,79.8,/,/,
C[C@]12CCC(=O)C[C@@H]1CC[C@@H]1[C@@H]2CC[C@]2(C)[C@@H](O)CC[C@@H]12,-0.8,-3.6,/,/,5.3,54.3*,78.4,99.7,
Cc1cc(/C=C2\C(=O)NC(=O)N(c3ccc(Br)cc3)C2=O)c(C)n1-c1cc(C(=O)O)cc(C(=O)O)c1,3.2,-7.9,15.5,2.8,-1.8,116.5,/,/,
CCN(CC)c1ccc(N=Cc2c(O)n(-c3ccccc3)c(=O)[nH]c2=O)cc1,2.4,-14.2,8.6,-25.7,-6.8,103.0,/,/,
CC(=O)Nc1cc(C(=O)N2CCC3(CC2)OCCO3)ccc1S(=O)(=O)c1ccc(C)cc1,1.2,-1.9,-16.3,2.7,1.2,98.0,/,/,
C[C@]12CCC3C(CC[C@@H]4CC(=O)CC[C@]34C)C1CC[C@@H]2O (some centres not stated),3.1,0.5,/,5.6,-4.2,54.3*,83.8,91.7,
C[C@]12CC[C@H](O)C[C@H]1CC[C@@H]1[C@@H]2CC[C@]2(C)C(=O)CC[C@@H]12,-0.7,-11.6,/,/,-7.8,48.5*,78.1,118.4,
CC(=NNC(=S)N1CC2CCC(CC2)C1)c1nccs1,-5.5,-0.4,/,/,0.9,/,/,/,
C[C@]12CCC3C(CCC4=C/C(=N/OCC(=O)NC(CCC(N)=O)C(=O)O)CC[C@@]43C)C1CCC2O (some centres not stated),-0.4,2.6,-1.3,-9.6,-2.1,70.6,/,/,
COc1c(C)cc(C(=O)C2CCCN(Cc3cccc(C)n3)C2)cc1C (configuration not stated),9.2*,-8.0,-18.2,23.1,-14.4,93.7,/,/,VATPase regulator=-6.1
C[C@]12CC[C@H](O)CC1C(=O)CC1C2CC[C@@]2(C)C1CC[C@@H]2O (some centres not stated),-2.4,2.2,/,-4.5,-5.0,79.3,91.7,102.3,
C#C[C@]1(O)[C@H](O)CC2C3CC[C@H]4C[C@@H](O)CC[C@]4(C)C3CC[C@@]21C (some centres not stated),/,/,/,4.4,/,93.9,98.5,96.3,
C[C@]12CCC3C(CC[C@H]4C[C@@H](O)CC[C@]34C)C1CC[C@@]2(O)C(F)(F)F (some centres not stated),/,/,/,-3.1,/,97.0,105.1,104.7,
COCCNCCOc1ccc(C(C)(C)c2ccccc2)cc1,12.5*,-1.4,-19.5,-3.9,2.3,90.1,/,/,VATPase regulator=-1.5
CC(NC(=O)N1CC1(C)C)c1ccccc1 (configuration not stated),1.9,-2.0,/,/,4.3,/,/,/,
C[C@]12CCC3[C@@H](CC[C@H]4C[C@@H](O)CC[C@]34C)C1CCC2=O (some centres not stated),1.6,0.7,-74.1,10.3,5.8,80.8,/,/,
SMILES,V-ATPase pHluor,PKA-R2B activ,PolyA inh,JMJD2C inh,PKA-R1A act,CR mimetic SO,Superoxide pick,DHE counter,others
C[C@]12CCC3C(CC[C@H]4C[C@@H](O)CC[C@]34C)C1C[C@@H](O)[C@]2(C)O (some centres not stated),3.8,0.5,/,-5.1,-8.8,103.3,99.8,91.2,
[N-]=[N+]=NCCN1CCC(O)CCC1=O (configuration not stated),26.3*,1.9,-11.3,0.2,12.0,92.7,/,/,VATPase regulator=-1.1
C[C@]12CCC3C(CC[C@H]4C[C@@H](O)CC[C@]34C)[C@H]1CC[C@H]2O (some centres not stated),1.5,-15.7,/,-4.8,-11.7,77.7,96.9,100.8,
C[C@]12CCC3C(CCC4=C/C(=N/OCC(=O)NC(CCC(=O)O)C(=O)O)CC[C@@]43C)C1CCC2O (some centres not stated),3.9,1.2,1.2,1.4,10.8,58.0*,94.1,106.6,
C[C@]12CC(=O)CC1CCC1C2CC[C@@]2(C)C1CC[C@@H]2O (some centres not stated),-1.3,-4.1,-9.0,4.9,-13.7,72.2,/,/,
C[C@]12CCC(=O)CC1CCC1C2CC[C@]2(C)C(OC(=O)CCC(=O)O)CCC12 (some centres not stated),-0.3,-9.2,-14.9,-0.2,-1.5,64.4*,80.3,92.0,
C[C@]12CCC3C(CC[C@H]4C[C@@H](O)CC[C@]34C)C1C[C@@H](N)[C@@H]2O (some centres not stated),-0.7,3.0,/,3.5,-3.2,92.7,102.5,98.0,
